For experiment [1], the target named is human Peroxisome Proliferator-activated Receptor alpha (PPARa), PPARA (gene 5465) (UniProt Q07869). Description: ATG_PPARa_TRANS: Attagene TRANS-FACTORIAL HepG2 Assay for human Peroxisome Proliferator-activated Receptor alpha (PPARa) (AID 2283001; active = hit-call score of the fitted dose curve at least 0.9, where 1 is the maximum). The procedure, abridged: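 Exposure: 24 h, transiently transfected HepG2 cells. Endpoint: GAL4-UAS reporter mRNA, RT-PCR with capillary electrophoresis fluorescence. Baseline: DMSO; increases fitted.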

Read-out in experiment [2]: Intercellular Adhesion Molecule 1 (ICAM1), ICAM1 (gene 3383)
Description: BSK_3C_ICAM1: BioMAP Diversity Plus: 3C Assay for Intercellular Adhesion Molecule 1 (ICAM1) Biomarker Activity (AID 2283003). As to conditions: primary human endothelial cells (HUVEC); actives raise or lower the signal. Summed up:
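Using DMSO as baseline, bidirectional curve fitting was applied to ICAM-1 ELISA signals from HUVEC in the 3C system, measured 24 h after compound addition.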

Experiment [3] in a line: BSK_3C_Proliferation: Cell Proliferation Assessment in the BioMAP Diversity Plus: 3C Assay (AID 2283006).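 As to AC50: potency may reflect either rise or fall in cell number versus DMSO.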 As to conditions: primary human endothelial cells (HUVEC). The procedure, abridged:
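Measured here: sulforhodamine B (0.1%) staining of TCA-fixed sub-confluent umbilical vein endothelial cultures 48 h post-dosing, absorbance 560 nm. DMSO served as negative control and baseline; both signal gain and loss were modelled.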

The target of experiment [4] is Peroxisome proliferator-activated receptor gamma (Homo sapiens) (UniProt P37231). Description: ATG_PPARg_TRANS: Attagene TRANS-FACTORIAL HepG2 Assay for human Peroxisome Proliferator-activated Receptor-gamma (PPARg) (AID 2283007; active = hit-call score of the fitted dose curve at least 0.9, where 1 is the maximum). Summed up:
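A TRANS-format multiplexed reporter assay measures activity of an exogenous chimeric NR-Gal4 protein in HepG2 cells. After 24 h of chemical exposure, reporter transcripts are amplified, fluorescently labelled and sized by capillary electrophoresis, with gain of signal scored against DMSO.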

Experiment [5] addresses Nuclear receptor subfamily 1 group I member 2 (Homo sapiens) (UniProt O75469). Description: ATG_PXR_TRANS: Attagene TRANS-FACTORIAL HepG2 Assay for human Pregnane X Receptor (PXR) (AID 2283008; active = hit-call score of the fitted dose curve at least 0.9, where 1 is the maximum). Summed up: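 Transient HepG2 transfectants carrying multiplexed reporter transcription units; PXR activity read through a Gal4 chimera. 24 h exposure. RT-PCR/CE fluorescence; upward curve fit referenced to DMSO.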

The target in experiment [6] is human RAR-related Orphan Receptor gamma (RORg), RORC (gene 6097) (UniProt P51449). Description: ATG_RORg_TRANS: Attagene TRANS-FACTORIAL HepG2 Assay for human RAR-related Orphan Receptor gamma (RORg) (AID 2283011; active = hit-call score of the fitted dose curve at least 0.9, where 1 is the maximum). Summed up:
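Readout: reporter transcript induction (RT-PCR, fluorescent primer extension, capillary electrophoresis) after 24 h compound exposure of transiently transfected HepG2 cells carrying a RORg-Gal4 chimera and GAL4-UAS reporters; DMSO served as baseline, with increasing signal fitted.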

Experiment [7] deals with Retinoic acid receptor RXR-alpha (Homo sapiens) (UniProt P19793). Description: ATG_RXRa_TRANS: Attagene TRANS-FACTORIAL HepG2 Assay for human Retinoid X Receptor alpha (RXRa) (AID 2283012; active = hit-call score of the fitted dose curve at least 0.9, where 1 is the maximum). Summed up:
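Chimeric NR-GAL4 trans-activation in HepG2, 24 h treatment; reporter transcripts quantified by fluorescence on capillary electrophoresis, analysed for upward change from DMSO.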

Experiment [8] addresses human Retinoid X Receptor beta (RXRb), RXRB (gene 6257) (UniProt P28702). Description: ATG_RXRb_TRANS: Attagene TRANS-FACTORIAL HepG2 Assay for human Retinoid X Receptor beta (RXRb) (AID 2283013; active = hit-call score of the fitted dose curve at least 0.9, where 1 is the maximum). The procedure, abridged: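 After a 24 h incubation with test chemical, transfected HepG2 cells carrying NR-Gal4 fusions and GAL4-UAS reporter transcription units yield RNA whose reporter cDNA is FAM-labelled, HpaI-cut and sized by capillary electrophoresis; increases over DMSO are scored.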

Experiment [9] deals with human Thyroid Receptor alpha (THRa1), THRA (gene 7067) (UniProt P10827). Description: ATG_THRa1_TRANS: Attagene TRANS-FACTORIAL HepG2 Assay for human Thyroid Receptor alpha (THRa1) (AID 2283014; active = hit-call score of the fitted dose curve at least 0.9, where 1 is the maximum). The procedure, abridged:
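HepG2 cells transiently transfected with multiplexed GAL4-UAS reporter units for exogenous chimeric THRa1-Gal4; reporter mRNA measured 24 h after dosing by RT-PCR, 6-FAM labelling, HpaI digestion and capillary electrophoresis. Gain-of-signal fitted versus DMSO baseline.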

Read-out in experiment [10]: E-selectin (Homo sapiens) (UniProt P16581)
Description: BSK_3C_Eselectin: BioMAP Diversity Plus: 3C Assay for Eselectin Biomarker Activity (AID 2283015).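 As to outcome: cell surface E-selectin protein quantified by ELISA 24 h after dosing.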 As to conditions: primary human endothelial cells (HUVEC); actives raise or lower the signal. The procedure, abridged: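 Primary human umbilical vein endothelial cells (3C system) were dosed with chemical and cell-surface E-selectin measured by ELISA 24 h later. Bidirectional curve fitting used DMSO as negative control and baseline.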

Read-out in experiment [11]: Interleukin-1 alpha (IL1a), IL1A (gene 3552)
Description: BSK_BE3C_IL1a: BioMAP Diversity Plus: BE3C Assay for Interleukin-1 alpha (IL1a) Biomarker Activity (AID 2283016). As to conditions: primary human bronchial epithelial cells; actives raise or lower the signal. The procedure, abridged: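 Measured in human lung primary bronchial epithelial cells: IL-1a by ELISA at 24 h after dosing, with bidirectional fitting against DMSO.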

Read-out in experiment [12]: Monocyte Chemoattractant Protein-1 (MCP1), CCL2 (gene 6347)
Description: BSK_3C_MCP1: BioMAP Diversity Plus: 3C Assay for Monocyte Chemoattractant Protein-1 (MCP1) Biomarker Activity (AID 2283017). The settings on record: primary human endothelial cells (HUVEC); actives raise or lower the signal. The procedure, abridged:
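Primary human umbilical vein endothelial cells (3C system) were exposed to test chemical for 24 h, after which MCP-1 was quantified by ELISA. Activity was fitted bidirectionally against DMSO as negative control and baseline.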

Read-out in experiment [13]: Monocyte Chemoattractant Protein-1 (MCP1), CCL2 (gene 6347)
Description: BSK_4H_MCP1: BioMAP Diversity Plus: 4H Assay for Monocyte Chemoattractant Protein-1 (MCP1) Biomarker Activity (AID 2283018). The settings on record: primary human endothelial cells (HUVEC); actives raise or lower the signal. The procedure, abridged:
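Primary human umbilical vein endothelium is exposed to chemical for 24 h before MCP-1 is assayed by ELISA. Concentration-response fitted bidirectionally relative to DMSO.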

Read-out in experiment [14]: Human Leukocyte Antigen - DR isotype (HLADR), HLA-DRA (gene 3122)
Description: BSK_3C_HLADR: BioMAP Diversity Plus: 3C Assay for Human Leukocyte Antigen - DR isotype (HLADR) Biomarker Activity (AID 2283019). The settings on record: primary human endothelial cells (HUVEC); actives raise or lower the signal. The procedure, abridged: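 Primary human umbilical vein endothelial cells (3C system) were dosed with compound and cell-surface HLA-DR was quantified by ELISA at 24 h. Activity was fitted bidirectionally against DMSO as negative control and baseline.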

Read-out in experiment [15]: Interleukin-8 (IL8), CXCL8 (gene 3576)
Description: BSK_3C_IL8: BioMAP Diversity Plus: 3C Assay for Interleukin-8 (IL8) Biomarker Activity (AID 2283020). As to conditions: primary human endothelial cells (HUVEC); actives raise or lower the signal. Summed up: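 Using DMSO-treated wells as the baseline, bidirectional curve fitting was applied to ELISA-measured IL-8 from human umbilical vein endothelial cultures sampled 24 h after compound addition.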

Read-out in experiment [16]: Monokine induced gamma interferon (MIG), CXCL9 (gene 4283)
Description: BSK_3C_MIG: BioMAP Diversity Plus: 3C Assay for Monokine induced gamma interferon (MIG) Biomarker Activity (AID 2283021).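 As to AC50: MIG protein level measured by immunoassay in the treated endothelial cultures.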 As to conditions: primary human endothelial cells (HUVEC); actives raise or lower the signal. The procedure, abridged:
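ELISA-measured MIG in dosed HUVEC 3C cultures at 24 h, analysed by bidirectional fitting with DMSO defining baseline activity.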

Experiment [17] deals with human Peroxisome Proliferator-activated Receptor delta (PPARd), PPARD (gene 5467) (UniProt Q03181). Description: ATG_PPARd_TRANS: Attagene TRANS-FACTORIAL HepG2 Assay for human Peroxisome Proliferator-activated Receptor delta (PPARd) (AID 2283002; active = hit-call score of the fitted dose curve at least 0.9, where 1 is the maximum). Summed up:
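Measured quantity: GAL4-UAS reporter transcript induction in HepG2 after 24 h chemical dosing, with NR-Gal4 chimeras supplied by transient transfection. Detection by RT-PCR and capillary electrophoresis; upward fit against DMSO.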

Experiment [18] addresses human Retinoic Acid Receptor beta (RARb), RARB (gene 5915) (UniProt P10826). Description: ATG_RARb_TRANS: Attagene TRANS-FACTORIAL HepG2 Assay for human Retinoic Acid Receptor beta (AID 2283004; active = hit-call score of the fitted dose curve at least 0.9, where 1 is the maximum). The procedure, abridged: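 HepG2 cells transiently transfected with multiplexed GAL4-UAS reporter units expressing chimeric NR–Gal4 fusions; 24 h compound exposure. Reporter mRNA quantified by RT-PCR, 6-FAM labelling, HpaI digestion and capillary electrophoresis; gain-of-signal fitted against DMSO baseline.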

Experiment [19] has as its target Retinoic acid receptor alpha (Homo sapiens) (UniProt P10276). Description: ATG_RARa_TRANS: Attagene TRANS-FACTORIAL HepG2 Assay for human Retinoic Acid Receptor alpha (RARa) (AID 2283005; active = hit-call score of the fitted dose curve at least 0.9, where 1 is the maximum). Summed up:
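HepG2 cells transiently transfected with multiple reporter units expressing chimeric RARα-GAL4 fusion, with GAL4-UAS-driven reporters. After 24 h compound exposure, reporter mRNA induction quantified by RT-PCR and capillary electrophoresis with fluorescent labeling; gain-of-signal fitted relative to DMSO control.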

Experiment [20] deals with human Retinoic Acid Receptor gamma (RARg), RARG (gene 5916) (UniProt P13631). Description: ATG_RARg_TRANS: Attagene TRANS-FACTORIAL HepG2 Assay for human Retinoic Acid Receptor gamma (RARg) (AID 2283009; active = hit-call score of the fitted dose curve at least 0.9, where 1 is the maximum). The procedure, abridged:
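Gain-of-signal relative to DMSO is reported from fluorescent capillary electrophoresis of RT-PCR reporter products. These came from HepG2 cells expressing transfected RARg-GAL4 chimeras with UAS reporters, harvested 24 h after dosing.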

For orientation: AC50 means the concentration at which the activity in the assay is half-maximal.

Inconclusive results are not listed. The source holds several records for some structures; these can differ, active in one and inactive in another. Activity calls are given as the source filed them. The calls were made as follows, unless noted: active = hit-call score of the fitted dose curve at least 0.9, where 1 is the maximum; inactive = score below 0.9.

Sequence of human RAR-related Orphan Receptor gamma (RORg), RORC (gene 6097) (P51449 whole entry, looked up, the tested form may be a part): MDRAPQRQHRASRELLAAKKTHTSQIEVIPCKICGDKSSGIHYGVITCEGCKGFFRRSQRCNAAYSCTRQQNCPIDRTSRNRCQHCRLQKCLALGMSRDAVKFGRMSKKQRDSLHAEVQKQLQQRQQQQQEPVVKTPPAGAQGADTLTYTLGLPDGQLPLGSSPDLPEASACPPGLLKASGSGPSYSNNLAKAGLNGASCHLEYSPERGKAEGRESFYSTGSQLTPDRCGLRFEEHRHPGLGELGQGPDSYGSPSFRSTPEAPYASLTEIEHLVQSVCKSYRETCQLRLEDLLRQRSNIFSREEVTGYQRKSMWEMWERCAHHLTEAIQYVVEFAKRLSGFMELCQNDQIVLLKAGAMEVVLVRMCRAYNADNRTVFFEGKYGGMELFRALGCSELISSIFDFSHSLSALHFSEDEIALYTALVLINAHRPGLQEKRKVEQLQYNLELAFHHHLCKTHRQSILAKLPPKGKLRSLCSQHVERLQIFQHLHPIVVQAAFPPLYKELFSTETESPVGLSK
Sequence of human Peroxisome Proliferator-activated Receptor delta (PPARd), PPARD (gene 5467) (Q03181 whole entry, looked up, the tested form may be a part): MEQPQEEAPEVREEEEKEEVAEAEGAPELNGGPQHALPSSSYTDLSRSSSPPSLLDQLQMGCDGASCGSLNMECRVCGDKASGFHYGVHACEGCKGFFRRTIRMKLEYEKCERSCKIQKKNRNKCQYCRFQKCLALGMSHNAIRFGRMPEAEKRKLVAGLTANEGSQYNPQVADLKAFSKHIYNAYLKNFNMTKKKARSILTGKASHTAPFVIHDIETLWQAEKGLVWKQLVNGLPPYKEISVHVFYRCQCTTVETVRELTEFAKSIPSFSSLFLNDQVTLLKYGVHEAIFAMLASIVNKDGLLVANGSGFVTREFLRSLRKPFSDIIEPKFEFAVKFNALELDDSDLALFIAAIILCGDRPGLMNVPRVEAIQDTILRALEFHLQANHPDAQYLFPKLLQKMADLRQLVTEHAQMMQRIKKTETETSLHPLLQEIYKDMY
Sequence of human Retinoid X Receptor beta (RXRb), RXRB (gene 6257) (P28702 whole entry, looked up, the tested form may be a part): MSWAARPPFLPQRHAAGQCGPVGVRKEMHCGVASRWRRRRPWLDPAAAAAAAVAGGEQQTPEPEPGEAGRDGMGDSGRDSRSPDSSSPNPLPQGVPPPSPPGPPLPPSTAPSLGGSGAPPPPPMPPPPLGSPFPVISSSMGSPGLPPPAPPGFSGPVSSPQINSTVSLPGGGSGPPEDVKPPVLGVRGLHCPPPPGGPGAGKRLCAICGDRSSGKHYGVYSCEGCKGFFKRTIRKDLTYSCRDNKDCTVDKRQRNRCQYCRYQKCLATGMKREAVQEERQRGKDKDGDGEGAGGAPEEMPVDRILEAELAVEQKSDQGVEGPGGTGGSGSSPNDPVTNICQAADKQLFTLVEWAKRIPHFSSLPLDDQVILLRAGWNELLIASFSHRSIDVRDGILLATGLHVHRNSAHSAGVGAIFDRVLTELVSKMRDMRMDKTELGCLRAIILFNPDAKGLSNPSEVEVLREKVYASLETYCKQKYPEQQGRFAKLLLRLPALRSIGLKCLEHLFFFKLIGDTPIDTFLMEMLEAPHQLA
Sequence of E-selectin (Homo sapiens) (P16581 whole entry, looked up): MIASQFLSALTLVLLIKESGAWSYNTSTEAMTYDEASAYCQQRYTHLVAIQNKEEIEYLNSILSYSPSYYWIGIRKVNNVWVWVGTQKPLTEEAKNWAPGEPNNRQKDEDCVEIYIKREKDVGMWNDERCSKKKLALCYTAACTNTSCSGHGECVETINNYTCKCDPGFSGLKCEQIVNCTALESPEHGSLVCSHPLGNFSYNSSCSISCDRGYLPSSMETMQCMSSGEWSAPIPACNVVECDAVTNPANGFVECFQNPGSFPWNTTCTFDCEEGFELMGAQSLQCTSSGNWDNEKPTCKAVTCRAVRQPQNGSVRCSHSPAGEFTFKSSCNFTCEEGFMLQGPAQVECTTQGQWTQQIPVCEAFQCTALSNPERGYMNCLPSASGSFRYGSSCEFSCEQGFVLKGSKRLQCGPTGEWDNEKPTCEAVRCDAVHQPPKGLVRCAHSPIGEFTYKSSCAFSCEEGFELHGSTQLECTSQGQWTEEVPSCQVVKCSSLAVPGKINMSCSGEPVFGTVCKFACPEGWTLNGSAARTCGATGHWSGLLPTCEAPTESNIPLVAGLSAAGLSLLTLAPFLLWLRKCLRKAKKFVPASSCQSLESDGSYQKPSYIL
Sequence of Peroxisome proliferator-activated receptor gamma (Homo sapiens) (P37231 whole entry, looked up, the tested form may be a part): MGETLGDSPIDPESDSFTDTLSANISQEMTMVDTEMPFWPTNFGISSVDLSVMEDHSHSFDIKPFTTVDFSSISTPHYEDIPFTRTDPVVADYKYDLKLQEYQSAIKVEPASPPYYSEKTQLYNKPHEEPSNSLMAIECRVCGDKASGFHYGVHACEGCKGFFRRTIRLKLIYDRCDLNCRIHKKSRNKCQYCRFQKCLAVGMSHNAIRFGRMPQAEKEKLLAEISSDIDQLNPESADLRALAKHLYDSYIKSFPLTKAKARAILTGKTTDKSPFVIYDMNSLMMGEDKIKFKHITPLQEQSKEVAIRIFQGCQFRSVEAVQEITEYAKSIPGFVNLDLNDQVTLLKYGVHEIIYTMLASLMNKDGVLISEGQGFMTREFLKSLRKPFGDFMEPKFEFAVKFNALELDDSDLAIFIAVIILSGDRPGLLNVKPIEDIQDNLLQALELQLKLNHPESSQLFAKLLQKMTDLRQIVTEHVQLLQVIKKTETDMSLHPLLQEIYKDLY
Sequence of Retinoic acid receptor RXR-alpha (Homo sapiens) (P19793 whole entry, looked up, the tested form may be a part): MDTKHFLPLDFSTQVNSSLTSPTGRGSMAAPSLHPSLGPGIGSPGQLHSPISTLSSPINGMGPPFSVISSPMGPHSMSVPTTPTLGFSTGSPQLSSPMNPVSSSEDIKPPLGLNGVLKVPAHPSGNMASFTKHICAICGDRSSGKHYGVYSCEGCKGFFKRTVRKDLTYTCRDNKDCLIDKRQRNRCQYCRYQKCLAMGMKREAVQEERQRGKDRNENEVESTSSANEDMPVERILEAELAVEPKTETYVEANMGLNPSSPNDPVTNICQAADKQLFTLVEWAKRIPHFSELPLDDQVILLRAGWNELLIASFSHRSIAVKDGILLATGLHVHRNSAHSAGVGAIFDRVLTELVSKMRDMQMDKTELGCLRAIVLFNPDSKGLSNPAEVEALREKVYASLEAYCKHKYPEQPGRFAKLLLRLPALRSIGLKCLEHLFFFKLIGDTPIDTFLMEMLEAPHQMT
Sequence of Nuclear receptor subfamily 1 group I member 2 (Homo sapiens) (O75469 whole entry, looked up, the tested form may be a part): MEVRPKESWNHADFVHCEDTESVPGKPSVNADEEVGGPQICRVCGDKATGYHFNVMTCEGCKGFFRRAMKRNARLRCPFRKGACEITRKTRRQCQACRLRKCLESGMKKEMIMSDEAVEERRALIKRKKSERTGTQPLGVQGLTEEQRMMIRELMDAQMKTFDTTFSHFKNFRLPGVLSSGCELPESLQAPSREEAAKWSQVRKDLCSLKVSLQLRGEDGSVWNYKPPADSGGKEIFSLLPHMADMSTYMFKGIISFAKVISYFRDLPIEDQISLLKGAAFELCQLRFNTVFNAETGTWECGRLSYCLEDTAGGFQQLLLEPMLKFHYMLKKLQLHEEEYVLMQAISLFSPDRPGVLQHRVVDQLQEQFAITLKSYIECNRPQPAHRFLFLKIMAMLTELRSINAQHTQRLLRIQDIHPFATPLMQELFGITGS
Sequence of human Thyroid Receptor alpha (THRa1), THRA (gene 7067) (P10827 whole entry, looked up, the tested form may be a part): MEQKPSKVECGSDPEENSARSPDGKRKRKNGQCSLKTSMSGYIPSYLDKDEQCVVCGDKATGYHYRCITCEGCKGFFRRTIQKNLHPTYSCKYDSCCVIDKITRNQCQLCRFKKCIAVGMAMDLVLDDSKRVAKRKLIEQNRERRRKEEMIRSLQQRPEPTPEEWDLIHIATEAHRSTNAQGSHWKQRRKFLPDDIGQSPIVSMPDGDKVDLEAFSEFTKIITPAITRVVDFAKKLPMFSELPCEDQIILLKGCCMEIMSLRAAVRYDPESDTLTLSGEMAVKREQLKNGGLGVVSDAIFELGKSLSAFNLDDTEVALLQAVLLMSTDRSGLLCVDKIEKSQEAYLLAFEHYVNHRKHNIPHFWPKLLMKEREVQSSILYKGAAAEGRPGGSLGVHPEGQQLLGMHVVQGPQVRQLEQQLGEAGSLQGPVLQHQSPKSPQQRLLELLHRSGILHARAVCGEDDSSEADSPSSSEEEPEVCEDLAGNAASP
Sequence of human Peroxisome Proliferator-activated Receptor alpha (PPARa), PPARA (gene 5465) (Q07869 whole entry, looked up, the tested form may be a part): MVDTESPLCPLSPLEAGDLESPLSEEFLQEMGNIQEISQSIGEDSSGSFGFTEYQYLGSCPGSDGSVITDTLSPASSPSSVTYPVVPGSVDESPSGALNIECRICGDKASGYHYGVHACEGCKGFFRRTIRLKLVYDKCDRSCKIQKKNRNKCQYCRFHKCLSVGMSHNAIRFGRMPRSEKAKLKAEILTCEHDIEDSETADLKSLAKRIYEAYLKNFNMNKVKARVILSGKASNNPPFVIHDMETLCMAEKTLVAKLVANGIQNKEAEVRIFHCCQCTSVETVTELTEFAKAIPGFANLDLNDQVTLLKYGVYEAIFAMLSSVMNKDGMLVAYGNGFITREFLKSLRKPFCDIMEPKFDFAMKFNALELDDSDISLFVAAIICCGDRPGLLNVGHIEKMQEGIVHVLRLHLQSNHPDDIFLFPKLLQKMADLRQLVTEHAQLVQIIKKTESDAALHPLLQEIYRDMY
Sequence of human Retinoic Acid Receptor beta (RARb), RARB (gene 5915) (P10826 whole entry, looked up, the tested form may be a part): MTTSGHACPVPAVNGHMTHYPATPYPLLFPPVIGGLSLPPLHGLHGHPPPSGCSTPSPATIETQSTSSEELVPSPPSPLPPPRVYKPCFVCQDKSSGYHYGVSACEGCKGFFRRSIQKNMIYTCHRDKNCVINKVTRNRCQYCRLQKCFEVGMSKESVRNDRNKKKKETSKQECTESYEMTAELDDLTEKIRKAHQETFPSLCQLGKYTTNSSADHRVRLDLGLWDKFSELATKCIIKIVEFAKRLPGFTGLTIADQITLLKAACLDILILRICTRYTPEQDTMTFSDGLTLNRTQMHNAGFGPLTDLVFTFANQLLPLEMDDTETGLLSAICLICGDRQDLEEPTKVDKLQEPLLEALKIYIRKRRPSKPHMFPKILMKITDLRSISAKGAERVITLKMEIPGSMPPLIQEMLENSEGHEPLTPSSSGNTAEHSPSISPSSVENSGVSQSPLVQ

Take `C=C(C)C(=O)OCCC(F)(F)C(F)(F)C(F)(F)C(F)(F)C(F)(F)C(F)(F)F`: the molecule was classed as inactive in experiment [1], in [2], in [3], in [4], in experiment [5] and in [6]. For the same molecule, the molecule was classed as inactive in [7], in experiment [8], in experiment [9], in [10], in experiment [11] and in experiment [12]. For the same molecule, the result in experiment [13], in experiment [14], in [15] and in experiment [16] was inactive. In experiment [3], the AC50 is 12.8 µM (active).
For `CC#C[C@]1(O)CC[C@H]2[C@@H]3CCC4=CC(=O)CCC4=C3[C@@H](c3ccc(N(C)C)cc3)C[C@@]21C`, the molecule was called inactive in experiment [17], in experiment [2], in experiment [7] and in experiment [9]. The AC50 in [3] was 28.6 µM (active); in experiment [4] it was 193 nM (active) [middle of 4 runs]; in experiment [10], 29.3 µM (active); in experiment [11], 32.1 µM (active); in [12], 36.3 µM (active); in [13] it was 20 µM (active). Besides, the AC50 is 37.7 µM (active) in experiment [14], 31.1 µM (active) in experiment [15] and 38.3 µM (active) in experiment [16].
For `CC[C@H](C)[C@@H](C(=O)O)n1sc2ccccc2c1=O`, the result in experiment [2], in [18], in [19], in experiment [3], in experiment [5] and in experiment [6] was inactive. In addition, the molecule was called inactive in experiment [8], in experiment [9], in experiment [10], in [11], in [12] and in experiment [13]. Besides, the result in experiment [14], in experiment [15] and in experiment [16] was inactive. Besides, the AC50 in experiment [4] is 100 µM (active).
Take `O=C(OCCOCCOC(=O)c1ccccc1)c1ccccc1`: the molecule was classed as inactive in [17], in experiment [2], in [18], in experiment [3], in [20] and in [6]. Besides, the molecule was classed as inactive in experiment [9], in experiment [10], in experiment [11], in [12], in experiment [13] and in experiment [14]. The outcome in [15] and in experiment [16] was inactive.

The values are drawn from PubChem BioAssay (EPA / NIEHS).
